This note sets out measurements from PubChem BioAssay.

For experiment [1], the system named is Wnt5a (protein binding on small-molecule microarray). The experiment is described as follows: small molecules binding Wnt5a protein – biophysical, small-molecule microarray, 635/667 nm fluorescence, primary screen (AID 1142).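 Note: fluorescence read at 667 nm with signal to noise per printed feature.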 As to conditions: 635 nm fluorescence, higher = more signal.
A short description of experiment [2]: ATP-based viability of Huh7 replicon cells – cell-based, CellTiter-Glo luminescence, basal, 48 h, cytotoxicity control for HCV replication inhibitor project, primary screen (AID 1143).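 Note: Huh7 hepatoma cells carrying a hepatitis C replication reporter with no stimulus; test concentration not given here.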 As to conditions: higher = more signal, called active from +8 up or from −8 down. (In antiviral work, replicon cells carry a viral genome segment that copies itself.)
Experiment [3] can be described thus: Pseudomonas biofilm growth suppression – PAO1 strain, BacTiter-Glo luminescence, LB-PBS, primary screen (AID 1144). As to conditions: P. aeruginosa PAO1 biofilm, 12 h, higher = more signal.
The nature of experiment [4]: basal CRE-LacZ reporter activity in PC12 – cell-based, unstimulated, primary screen (AID 1145). As to conditions: no forskolin, luminescence, 4.5 h, higher = more signal, called active from +8 up or from −8 down.
Experiment [5] is described as follows: forskolin-driven CRE-LacZ activity in PC12 – cell-based, CRE-LacZ reporter, forskolin-stimulated, primary screen (AID 1146).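 Note: PC12 cells with 6xCRE LacZ reporter stimulated by forskolin 10 µM; beta-galactosidase reporter signal reflecting CREB driven transcription.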 As to conditions: luminescence, 4.5 h, higher = more signal, called active from +8 up or from −8 down.
In experiment [6] the target is Streptavidin (Streptomyces avidinii) (UniProt P22629). Kind of experiment: compounds binding control protein streptavidin – biophysical, small-molecule microarray, 635/667 nm fluorescence, artefact control for SMM compound annotation, primary screen (AID 1147).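 Note: signal reflects streptavidin binding to arrayed compounds as a control protein.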 As to conditions: higher = more signal.
The nature of experiment [7]: probe aInhba binding on compound microarray – biochemical, small-molecule microarray, 635/667 nm fluorescence, primary screen (AID 1148).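 Note: score merges 667nm spot fluorescence with signal-to-noise for antibody binding to printed compounds.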 As to conditions: higher = more signal.
Experiment [8] has as its target Torsin-1A (Homo sapiens) (UniProt O14656). The experiment is described as follows: TOR1A wild-type binding on microarray – cell lysate, small-molecule microarray, lysate, 635/667 nm, primary screen (AID 1149). As to conditions: COS7 hTOR1A-WT lysate, 635 nm fluorescence, higher = more signal.
The target is the same in experiment [9]. The experiment is described as follows: torsin A mutant lysate binding on microarrays – cell lysate, small-molecule microarray, COS7 lysate, 635/667 nm fluorescence, primary screen (AID 1150).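 Note: score pools 667 nm emission and signal to noise measuring lysate protein binding.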 As to conditions: COS7 hTOR1A mutant lysate, 635 nm fluorescence, higher = more signal.
Experiment [10] has as its system Sonic hedgehog protein (Shh). The experiment is described as follows: Sonic hedgehog microarray binding compounds – biochemical, small-molecule microarray, 635/667 nm fluorescence, primary screen (AID 1151).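 Note: Shh protein binding to compounds spotted on small-molecule microarray slides; score combines spot fluorescence intensity with signal-to-noise across triplicate slides.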 As to conditions: 635 nm fluorescence, higher = more signal.

Each structure is given as a SMILES string. Calls of active or inactive are those of the source. Unless noted, the rule behind the calls is not given here.

Sequence of Streptavidin (Streptomyces avidinii) (P22629 whole entry, looked up): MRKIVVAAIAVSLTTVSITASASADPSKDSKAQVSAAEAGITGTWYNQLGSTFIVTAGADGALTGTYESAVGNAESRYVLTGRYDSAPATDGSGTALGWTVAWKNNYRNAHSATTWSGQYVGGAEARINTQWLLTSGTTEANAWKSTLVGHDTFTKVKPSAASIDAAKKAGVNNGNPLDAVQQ
Sequence of Torsin-1A (Homo sapiens) (O14656 whole entry, looked up): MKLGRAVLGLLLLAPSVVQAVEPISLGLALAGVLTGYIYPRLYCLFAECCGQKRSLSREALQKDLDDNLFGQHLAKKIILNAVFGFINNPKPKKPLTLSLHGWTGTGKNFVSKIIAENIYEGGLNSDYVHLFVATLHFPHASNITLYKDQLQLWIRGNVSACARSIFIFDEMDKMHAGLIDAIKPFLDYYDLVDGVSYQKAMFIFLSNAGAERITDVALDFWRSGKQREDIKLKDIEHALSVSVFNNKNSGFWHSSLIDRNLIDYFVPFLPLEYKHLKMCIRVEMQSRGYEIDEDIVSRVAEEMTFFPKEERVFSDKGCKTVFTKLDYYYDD

Take `CCOC(=O)C1=CC[C@@H](c2ccccc2)N(S(=O)(=O)c2ccc(C)cc2)[C@H]1c1ccccc1`: the composite z-score in [1] was 0.144; in experiment [6], 1.46; in experiment [7] it was 0.115; with Torsin-1A (Homo sapiens) [8], 0.345; with Torsin-1A (Homo sapiens) [9] it was 0.626; in experiment [10], -0.627. Further, the z-score in experiment [2] was -3.01 (inactive); in [3], 1.29 (inactive); in experiment [4] it was -0.0228 (inactive); in [5] it was 1.31 (inactive).

Take `CC(c1ccccc1)C(O)C1C=CC2C(=O)N(C)C(=O)C2N1Nc1ccccc1` (stereo not given): the composite z-score is 0.462 in experiment [1]; 1.62 in experiment [6]; 0.562 in experiment [7]; 0.112 with Torsin-1A (Homo sapiens) [8]; 0.299 with Torsin-1A (Homo sapiens) [9]; -0.353 in [10]. Moreover, the z-score in experiment [2] is 0.481 (inactive); in [3], -0.0225 (inactive); in experiment [4] it was 0.0535 (inactive); in experiment [5], -0.0744 (inactive).

As for `COc1ccc([Si](C)(C)[C@@H]2[C@@H](CC(=O)N3CCC[C@H]3CO)O[C@]3(C(=O)N(Cc4cccc(N5C(=O)COc6ccccc65)c4)c4ccccc43)[C@H]2C)cc1`, the composite z-score in experiment [1] is 0.326; in experiment [6], 0.554; in experiment [7] it was -0.0494; with Torsin-1A (Homo sapiens) [8], 0.95; with Torsin-1A (Homo sapiens) [9], 0.938; in [10] it was 1.12. Further, the z-score was -5.39 (inactive) in experiment [2], 0.425 (inactive) in experiment [3], 1.5 (inactive) in experiment [4] and -0.361 (inactive) in [5].

Turning to `COCCOC(=O)N1C(=O)[C@@]2(c3cc(C#CC4(O)CCCCCC4)ccc31)[C@H](C(=O)N1CCc3cc(OC)c(OC)cc3C1)[C@H]1C(=O)O[C@H](c3ccccc3)[C@H](c3ccccc3)N1[C@@H]2c1ccc(OCCO)cc1`, the composite z-score in [1] is 0.536; in experiment [6], 1.04; in [7] it was -0.0736; in the experiment with Torsin-1A (Homo sapiens) [8], 0.71; in the experiment with Torsin-1A (Homo sapiens) [9], 0.362; in experiment [10], 1.58. The z-score is -1.38 (inactive) in [2], -0.555 (inactive) in experiment [3], -0.465 (inactive) in [4] and 0.581 (inactive) in experiment [5].

As to `CC(C)c1ccc(NN2C(C(O)c3ccc(C#N)cc3)C=CC3C(=O)N(c4ccccc4)C(=O)C32)cc1` (stereo not given), the composite z-score in experiment [1] is 0.248; in experiment [6], 1.96; in experiment [7], 0.41; with Torsin-1A (Homo sapiens) [8], 0.0628; in the experiment with Torsin-1A (Homo sapiens) [9], 0.579; in [10], -0.163. In addition, the z-score is -0.687 (inactive) in [2], -0.803 (inactive) in experiment [3], 0.812 (inactive) in experiment [4] and 0.802 (inactive) in experiment [5].

In the case of `CC(CO)N1C(=O)[C@]2(C)C3C(=O)OCCC/C=C\[C@H]3OC23C=CCN(c2ccc(Cl)cc2)C(=O)[C@@H]13` (stereo not given in full), the composite z-score is -0.313 in experiment [1]; -0.741 in experiment [6]; -0.316 in experiment [7]; -0.775 in the experiment with Torsin-1A (Homo sapiens) [8]; -0.734 in the experiment with Torsin-1A (Homo sapiens) [9]; 0.0223 in experiment [10]. Moreover, the z-score is 0.612 (inactive) in experiment [2], -1.53 (inactive) in [3], 0.187 (inactive) in experiment [4] and -0.592 (inactive) in experiment [5].

Regarding `Cc1ccc(N2C(=O)c3ccccc3[C@@H](C(=O)NCCCN(C)C)[C@@H]2c2ccc(CO)cc2)nc1`, the composite z-score in experiment [1] was -0.198; in [6] it was 0.0893; in experiment [7], -0.477; in the experiment with Torsin-1A (Homo sapiens) [8] it was 0.276; in the experiment with Torsin-1A (Homo sapiens) [9], 0.011; in [10], 0.0381. Besides, the z-score is 0.492 (inactive) in experiment [2], 0.252 (inactive) in [3], 0.208 (inactive) in [4] and -1.35 (inactive) in experiment [5].

`COc1cc(NN2C(C(O)c3ccco3)C=CC3C(=O)N(C)C(=O)C32)cc(OC)c1OC` (stereo not given): the composite z-score in experiment [1] amounted to 0.259; in experiment [6] it was 0.536; in experiment [7], 0.288; with Torsin-1A (Homo sapiens) [8] it was 1.27; with Torsin-1A (Homo sapiens) [9], 1.04; in experiment [10], 0.0765. Also, the z-score was 1.06 (inactive) in experiment [2], 0.184 (inactive) in [3], 0.815 (inactive) in [4] and 1.06 (inactive) in [5].

As to `[N-]=[N+]=Nc1ccccc1C[C@]1(C(=O)NCCN2CCOCC2)COC(c2ccc(OCCCO)cc2)=N1`, the composite z-score stood at 0.898 in experiment [1]; 1.25 in [6]; 0.0497 in experiment [7]; 0.707 in the experiment with Torsin-1A (Homo sapiens) [8]; 1.75 with Torsin-1A (Homo sapiens) [9]; 0.0324 in [10]. The z-score in experiment [2] is -1.06 (inactive); in experiment [3], 0.783 (inactive); in experiment [4], 0.754 (inactive); in experiment [5] it was 1.45 (inactive).

Consider `COCCCNC(=O)[C@@H]1c2ccccc2C(=O)N(C(C)C)[C@H]1c1ccc(CO)cc1`, for which the composite z-score was 0.389 in experiment [1]; -0.337 in experiment [6]; -0.045 in [7]; -0.17 in the experiment with Torsin-1A (Homo sapiens) [8]; 0.0072 in the experiment with Torsin-1A (Homo sapiens) [9]; 0.499 in experiment [10]. The z-score is -0.293 (inactive) in experiment [2], 0.701 (inactive) in experiment [3], -0.179 (inactive) in [4] and 0.312 (inactive) in experiment [5].

Consider `COc1ccc([Si](C)(C)[C@@H]2[C@@H](CCO)O[C@]3(C(=O)N(Cc4ccccc4)c4ccc(N5CCOC5=O)cc43)[C@H]2C)cc1`, for which the composite z-score in experiment [1] is 0.0035; in experiment [6], 0.242; in experiment [7], -0.016; with Torsin-1A (Homo sapiens) [8], 0.151; in the experiment with Torsin-1A (Homo sapiens) [9], 0.817; in experiment [10], 1.39. Also, the z-score is -5.88 (inactive) in experiment [2], -1.37 (inactive) in [3], 3.23 (inactive) in experiment [4] and -0.205 (inactive) in experiment [5].

Regarding `CCCC=C(CCC)[C@@H](NC(=O)c1cccs1)c1ccc(C(=O)OC)cc1`, the composite z-score in experiment [1] was 0.535; in experiment [6] it was 0.373; in experiment [7], 0.375; with Torsin-1A (Homo sapiens) [8] it was 0.657; with Torsin-1A (Homo sapiens) [9], 0.183; in [10], -0.83. Besides, the z-score was -0.268 (inactive) in [2], -0.473 (inactive) in experiment [3], -0.951 (inactive) in experiment [4] and 0.158 (inactive) in experiment [5].

As to `CC(C)C(CO)N1C(=O)[C@@H]2[C@H]3C(=O)OCC=C[C@H]3OC23C=CCN(c2ccc(Cl)cc2)C(=O)[C@@H]13` (stereo not given in full), the composite z-score in experiment [1] is -0.0632; in experiment [6] it was -0.446; in experiment [7] it was -0.0987; with Torsin-1A (Homo sapiens) [8], -0.677; with Torsin-1A (Homo sapiens) [9], -0.377; in experiment [10] it was -0.339. The z-score in experiment [2] is -0.755 (inactive); in experiment [3] it was 2.84 (inactive); in experiment [4], 0.203 (inactive); in experiment [5], -0.652 (inactive).

As to `CO[C@H]1O[C@H](CO)[C@@H](OC(=O)Nc2ccc3c(c2)OCO3)[C@H](OC(=O)Nc2ccc3c(c2)OCO3)[C@@H]1OC(=O)Nc1ccc2c(c1)OCO2`, the composite z-score in [1] was 0.523; in experiment [6], 1.11; in experiment [7], -0.0087; with Torsin-1A (Homo sapiens) [8], 0.967; with Torsin-1A (Homo sapiens) [9], 1.05; in experiment [10] it was 0.164. The z-score in [2] is -2.3 (inactive); in experiment [3], 0.506 (inactive); in experiment [4], 0.643 (inactive); in experiment [5], -1.48 (inactive).

With `CCOC(=O)[C@@H]1CCCCN1C(=O)C(=O)OC`, the composite z-score in experiment [1] is 0.214; in experiment [6], -0.0957; in experiment [7] it was 0.0118; with Torsin-1A (Homo sapiens) [8], 0.188; with Torsin-1A (Homo sapiens) [9] it was -0.144; in [10], 0.901. Also, the z-score was 0.474 (inactive) in experiment [2], 0.594 (inactive) in experiment [3], 0.362 (inactive) in [4] and 1.56 (inactive) in experiment [5].
